Our source for the binding signal values is PMC7862700, “An all-to-all approach to the identification of sequence-specific readers for epigenetic DNA modifications on cytosine”.

Test in all cases: DAPPL (digital affinity profiling via proximity ligation, sequencing); 10 mM Tris-HCl pH 7.5, 50 mM NaCl, 1 mM DTT, 4% glycerol, room temperature, 30 min; GST-TFs on glutathione beads, 16-mer random dsDNA library, 0.1% formaldehyde crosslink after washing; high values mean tight binding
Common to all, as to conditions: protein: recombinant; tags: N-terminal GST; dsDNA, one strand shown

In assay [1] the target is T1, ERF (Homo sapiens, UniProt P50548 1-548).
T1 sequence: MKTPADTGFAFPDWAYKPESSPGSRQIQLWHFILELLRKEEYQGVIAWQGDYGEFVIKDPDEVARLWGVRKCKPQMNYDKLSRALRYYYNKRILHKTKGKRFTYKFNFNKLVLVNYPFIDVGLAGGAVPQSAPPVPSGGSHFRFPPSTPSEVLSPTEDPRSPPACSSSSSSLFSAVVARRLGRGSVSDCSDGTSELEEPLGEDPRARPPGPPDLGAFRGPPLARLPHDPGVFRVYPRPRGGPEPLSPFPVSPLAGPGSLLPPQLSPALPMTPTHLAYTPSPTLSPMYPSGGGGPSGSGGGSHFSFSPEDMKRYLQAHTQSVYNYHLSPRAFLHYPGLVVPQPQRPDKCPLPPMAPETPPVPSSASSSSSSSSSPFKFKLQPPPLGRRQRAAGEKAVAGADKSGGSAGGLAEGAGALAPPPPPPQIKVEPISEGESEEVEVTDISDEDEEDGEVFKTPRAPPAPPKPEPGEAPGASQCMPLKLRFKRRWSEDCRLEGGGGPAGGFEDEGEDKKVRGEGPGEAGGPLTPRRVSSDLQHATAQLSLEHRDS
In a few lines:
(§1)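 In yeast, human transcription factors were expressed with a GST fusion, then pulled down on glutathione beads and given DNA barcodes. Pooled with a tag-only sample, they were exposed to 200 nmole of a 16-mer random double-stranded DNA library (Tris/NaCl/DTT/glycerol buffer, room temperature, 30 min), washed, crosslinked with 0.1% formaldehyde, proximity-ligated using BsaI/T4 ligase for 1 h at 37 °C, PCR-amplified and read on an Illumina NextSeq500. Each hexamer's frequency of reads for a factor, divided by the matching frequency for the tag-only sample, gives the binding signal.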

For assay [2], the target named is T2, ETV3L (Homo sapiens, UniProt Q6ZN32 1-361).
T2 sequence: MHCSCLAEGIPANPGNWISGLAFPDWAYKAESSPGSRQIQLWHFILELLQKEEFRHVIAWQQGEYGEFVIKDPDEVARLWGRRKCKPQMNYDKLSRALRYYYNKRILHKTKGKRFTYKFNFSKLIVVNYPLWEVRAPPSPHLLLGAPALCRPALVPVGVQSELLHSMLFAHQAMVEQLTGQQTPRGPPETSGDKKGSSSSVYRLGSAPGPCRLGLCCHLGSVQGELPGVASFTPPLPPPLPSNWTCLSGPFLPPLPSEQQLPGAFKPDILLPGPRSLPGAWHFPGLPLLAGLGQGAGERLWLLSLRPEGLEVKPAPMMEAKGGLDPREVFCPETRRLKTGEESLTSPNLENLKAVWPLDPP
In a few lines: as §1

Assay [3] concerns the target T3, ETS2 (Homo sapiens, UniProt P15036 1-469).
T3 sequence: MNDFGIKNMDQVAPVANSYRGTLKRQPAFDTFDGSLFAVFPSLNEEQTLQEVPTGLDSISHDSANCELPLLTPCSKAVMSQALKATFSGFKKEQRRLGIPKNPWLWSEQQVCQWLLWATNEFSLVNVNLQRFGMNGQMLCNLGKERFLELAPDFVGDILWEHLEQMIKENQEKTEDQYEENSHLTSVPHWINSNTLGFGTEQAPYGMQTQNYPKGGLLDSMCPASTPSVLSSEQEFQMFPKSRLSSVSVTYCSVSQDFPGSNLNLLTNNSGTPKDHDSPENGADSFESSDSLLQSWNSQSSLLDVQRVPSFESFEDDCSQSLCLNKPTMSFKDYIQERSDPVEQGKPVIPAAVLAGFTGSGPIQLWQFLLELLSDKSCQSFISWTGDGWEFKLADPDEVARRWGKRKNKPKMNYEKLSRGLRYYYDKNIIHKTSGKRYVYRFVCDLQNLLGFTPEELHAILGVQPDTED
In a few lines: as §1

In assay [4] the target is T4, SPDEF (Homo sapiens, UniProt O95238 1-335).
T4 sequence: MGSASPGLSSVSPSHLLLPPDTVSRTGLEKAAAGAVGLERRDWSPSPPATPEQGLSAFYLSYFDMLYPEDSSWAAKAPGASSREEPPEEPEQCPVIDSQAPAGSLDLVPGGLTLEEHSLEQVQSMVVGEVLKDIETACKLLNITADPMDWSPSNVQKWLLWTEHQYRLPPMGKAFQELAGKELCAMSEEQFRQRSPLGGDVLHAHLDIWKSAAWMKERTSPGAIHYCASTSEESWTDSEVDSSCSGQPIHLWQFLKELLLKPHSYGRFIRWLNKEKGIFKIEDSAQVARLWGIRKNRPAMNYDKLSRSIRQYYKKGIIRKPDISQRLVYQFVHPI
In a few lines: as §1

The target in assay [5] is T5, ETV7 (Homo sapiens, UniProt Q9Y603 1-341).
T5 sequence: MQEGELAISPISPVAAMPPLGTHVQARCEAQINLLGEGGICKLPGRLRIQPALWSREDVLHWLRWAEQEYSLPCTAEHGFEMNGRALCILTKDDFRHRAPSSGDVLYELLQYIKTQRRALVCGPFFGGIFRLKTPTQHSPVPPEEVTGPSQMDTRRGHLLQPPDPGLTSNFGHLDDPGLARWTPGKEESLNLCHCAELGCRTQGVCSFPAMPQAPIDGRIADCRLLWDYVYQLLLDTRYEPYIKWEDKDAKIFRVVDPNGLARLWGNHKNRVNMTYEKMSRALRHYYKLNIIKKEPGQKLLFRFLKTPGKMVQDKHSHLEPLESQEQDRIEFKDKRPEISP
In a few lines: as §1

Assay [6] has as its target T6, ELF5 (Homo sapiens, UniProt Q9UKW6-2 1-255).
T6 sequence: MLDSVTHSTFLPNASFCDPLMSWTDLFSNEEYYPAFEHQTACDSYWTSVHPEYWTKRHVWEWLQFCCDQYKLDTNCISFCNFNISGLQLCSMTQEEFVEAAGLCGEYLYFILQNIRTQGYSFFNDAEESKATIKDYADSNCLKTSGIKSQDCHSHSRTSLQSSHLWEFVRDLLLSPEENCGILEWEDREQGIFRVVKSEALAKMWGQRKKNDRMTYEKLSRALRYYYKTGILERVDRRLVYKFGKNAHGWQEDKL
In a few lines:
as §1

For assay [7], the target named is T7, ETV3 (Homo sapiens, UniProt P41162-2 1-143).
T7 sequence: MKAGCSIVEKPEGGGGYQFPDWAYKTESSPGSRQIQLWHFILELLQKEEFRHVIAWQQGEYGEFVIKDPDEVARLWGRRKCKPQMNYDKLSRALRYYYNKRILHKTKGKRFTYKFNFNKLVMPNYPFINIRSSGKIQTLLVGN
In a few lines:
as §1

Assay [8] addresses ETV6 (Homo sapiens, UniProt P41212 1-452). In a few lines:
as §1

Chain of ETV6 (P41212 whole entry): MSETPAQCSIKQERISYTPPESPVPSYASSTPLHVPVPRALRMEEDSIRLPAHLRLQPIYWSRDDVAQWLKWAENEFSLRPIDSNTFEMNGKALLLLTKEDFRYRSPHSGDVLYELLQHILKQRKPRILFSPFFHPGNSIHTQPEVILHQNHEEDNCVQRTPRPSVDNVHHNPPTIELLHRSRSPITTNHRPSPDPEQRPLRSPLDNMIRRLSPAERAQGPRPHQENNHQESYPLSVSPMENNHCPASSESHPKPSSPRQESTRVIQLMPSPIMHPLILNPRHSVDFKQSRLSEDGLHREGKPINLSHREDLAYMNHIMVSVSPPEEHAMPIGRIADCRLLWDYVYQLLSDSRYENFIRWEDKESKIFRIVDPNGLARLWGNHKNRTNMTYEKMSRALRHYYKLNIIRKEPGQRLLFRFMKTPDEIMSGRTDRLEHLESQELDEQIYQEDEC

With AAATAG, the binding signal in assay [1] is 1.11 fold enrichment (6-mer frequency, TF over GST control); in assay [2] it was 1.15 fold enrichment (6-mer frequency, TF over GST control); in assay [3], 1.12 fold enrichment (6-mer frequency, TF over GST control); in assay [4], 1 fold enrichment (6-mer frequency, TF over GST control); in assay [5] it was 1.23 fold enrichment (6-mer frequency, TF over GST control); in assay [6], 1.14 fold enrichment (6-mer frequency, TF over GST control). Besides, the binding signal is 1.21 fold enrichment (6-mer frequency, TF over GST control) in assay [7] and 1.18 fold enrichment (6-mer frequency, TF over GST control) in assay [8].

For CGCACT, the binding signal was 1.21 fold enrichment (6-mer frequency, TF over GST control) in assay [1]; 1.29 fold enrichment (6-mer frequency, TF over GST control) in assay [2]; 1.18 fold enrichment (6-mer frequency, TF over GST control) in assay [3]; 1.1 fold enrichment (6-mer frequency, TF over GST control) in assay [4]; 1.27 fold enrichment (6-mer frequency, TF over GST control) in assay [5]; 1.23 fold enrichment (6-mer frequency, TF over GST control) in assay [6]. Besides, the binding signal in assay [7] was 1.39 fold enrichment (6-mer frequency, TF over GST control); in assay [8], 1.25 fold enrichment (6-mer frequency, TF over GST control).

For CTCACT, the binding signal in assay [1] was 1.45 fold enrichment (6-mer frequency, TF over GST control); in assay [2] it was 1.52 fold enrichment (6-mer frequency, TF over GST control); in assay [3], 1.6 fold enrichment (6-mer frequency, TF over GST control); in assay [4], 1.44 fold enrichment (6-mer frequency, TF over GST control); in assay [5], 1.56 fold enrichment (6-mer frequency, TF over GST control); in assay [6], 1.54 fold enrichment (6-mer frequency, TF over GST control). In addition, the binding signal in assay [7] is 1.5 fold enrichment (6-mer frequency, TF over GST control); in assay [8] it was 1.6 fold enrichment (6-mer frequency, TF over GST control).

For ACATCG, the binding signal in assay [1] is 1.11 fold enrichment (6-mer frequency, TF over GST control); in assay [2], 1.18 fold enrichment (6-mer frequency, TF over GST control); in assay [3] it was 1.02 fold enrichment (6-mer frequency, TF over GST control); in assay [4], 1.08 fold enrichment (6-mer frequency, TF over GST control); in assay [5], 1.07 fold enrichment (6-mer frequency, TF over GST control); in assay [6], 1.01 fold enrichment (6-mer frequency, TF over GST control). Moreover, the binding signal in assay [7] is 1.08 fold enrichment (6-mer frequency, TF over GST control); in assay [8], 1.04 fold enrichment (6-mer frequency, TF over GST control).

For the sequence AACTTC, the binding signal is 2.22 fold enrichment (6-mer frequency, TF over GST control) in assay [1]; 2.51 fold enrichment (6-mer frequency, TF over GST control) in assay [2]; 2.63 fold enrichment (6-mer frequency, TF over GST control) in assay [3]; 2.21 fold enrichment (6-mer frequency, TF over GST control) in assay [4]; 2.3 fold enrichment (6-mer frequency, TF over GST control) in assay [5]; 3.55 fold enrichment (6-mer frequency, TF over GST control) in assay [6]. Further, the binding signal was 2.57 fold enrichment (6-mer frequency, TF over GST control) in assay [7] and 2.76 fold enrichment (6-mer frequency, TF over GST control) in assay [8].

Turning to TCCAAA, the binding signal in assay [1] is 1.14 fold enrichment (6-mer frequency, TF over GST control); in assay [2] it was 1.18 fold enrichment (6-mer frequency, TF over GST control); in assay [3], 1.16 fold enrichment (6-mer frequency, TF over GST control); in assay [4], 1.15 fold enrichment (6-mer frequency, TF over GST control); in assay [5] it was 1.14 fold enrichment (6-mer frequency, TF over GST control); in assay [6] it was 1.15 fold enrichment (6-mer frequency, TF over GST control). Moreover, the binding signal in assay [7] is 1.2 fold enrichment (6-mer frequency, TF over GST control); in assay [8], 1.14 fold enrichment (6-mer frequency, TF over GST control).

Regarding TACCTG, the binding signal is 1.22 fold enrichment (6-mer frequency, TF over GST control) in assay [1]; 1.09 fold enrichment (6-mer frequency, TF over GST control) in assay [2]; 1.15 fold enrichment (6-mer frequency, TF over GST control) in assay [3]; 1.11 fold enrichment (6-mer frequency, TF over GST control) in assay [4]; 1.24 fold enrichment (6-mer frequency, TF over GST control) in assay [5]; 1.21 fold enrichment (6-mer frequency, TF over GST control) in assay [6]. Also, the binding signal in assay [7] is 1.19 fold enrichment (6-mer frequency, TF over GST control); in assay [8], 1.2 fold enrichment (6-mer frequency, TF over GST control).

In the case of CCCCAC, the binding signal is 1.14 fold enrichment (6-mer frequency, TF over GST control) in assay [1]; 1.28 fold enrichment (6-mer frequency, TF over GST control) in assay [2]; 1.22 fold enrichment (6-mer frequency, TF over GST control) in assay [3]; 1.2 fold enrichment (6-mer frequency, TF over GST control) in assay [4]; 1.11 fold enrichment (6-mer frequency, TF over GST control) in assay [5]; 1.19 fold enrichment (6-mer frequency, TF over GST control) in assay [6]. Moreover, the binding signal in assay [7] was 1.2 fold enrichment (6-mer frequency, TF over GST control); in assay [8], 1.1 fold enrichment (6-mer frequency, TF over GST control).
